Assay results as given in publication PMC4336329 (PLoS ONE, 2015).
Among all 310,000 compounds or so, about 2,200 (0.71%) showed an effect of 50% or more. The effect is printed as a negative number. For the sample, strong results were picked, then their nearest neighbours and some compounds at random.

What follows are compounds tested against human ether-à-go-go-related gene (hERG) potassium channel (human, UniProt Q12809) (assay: primary screen, population patch clamp on CHO cells stably expressing hERG; higher = less effect of the substance).
Sequence of human ether-à-go-go-related gene (hERG) potassium channel (Q12809 whole entry, looked up): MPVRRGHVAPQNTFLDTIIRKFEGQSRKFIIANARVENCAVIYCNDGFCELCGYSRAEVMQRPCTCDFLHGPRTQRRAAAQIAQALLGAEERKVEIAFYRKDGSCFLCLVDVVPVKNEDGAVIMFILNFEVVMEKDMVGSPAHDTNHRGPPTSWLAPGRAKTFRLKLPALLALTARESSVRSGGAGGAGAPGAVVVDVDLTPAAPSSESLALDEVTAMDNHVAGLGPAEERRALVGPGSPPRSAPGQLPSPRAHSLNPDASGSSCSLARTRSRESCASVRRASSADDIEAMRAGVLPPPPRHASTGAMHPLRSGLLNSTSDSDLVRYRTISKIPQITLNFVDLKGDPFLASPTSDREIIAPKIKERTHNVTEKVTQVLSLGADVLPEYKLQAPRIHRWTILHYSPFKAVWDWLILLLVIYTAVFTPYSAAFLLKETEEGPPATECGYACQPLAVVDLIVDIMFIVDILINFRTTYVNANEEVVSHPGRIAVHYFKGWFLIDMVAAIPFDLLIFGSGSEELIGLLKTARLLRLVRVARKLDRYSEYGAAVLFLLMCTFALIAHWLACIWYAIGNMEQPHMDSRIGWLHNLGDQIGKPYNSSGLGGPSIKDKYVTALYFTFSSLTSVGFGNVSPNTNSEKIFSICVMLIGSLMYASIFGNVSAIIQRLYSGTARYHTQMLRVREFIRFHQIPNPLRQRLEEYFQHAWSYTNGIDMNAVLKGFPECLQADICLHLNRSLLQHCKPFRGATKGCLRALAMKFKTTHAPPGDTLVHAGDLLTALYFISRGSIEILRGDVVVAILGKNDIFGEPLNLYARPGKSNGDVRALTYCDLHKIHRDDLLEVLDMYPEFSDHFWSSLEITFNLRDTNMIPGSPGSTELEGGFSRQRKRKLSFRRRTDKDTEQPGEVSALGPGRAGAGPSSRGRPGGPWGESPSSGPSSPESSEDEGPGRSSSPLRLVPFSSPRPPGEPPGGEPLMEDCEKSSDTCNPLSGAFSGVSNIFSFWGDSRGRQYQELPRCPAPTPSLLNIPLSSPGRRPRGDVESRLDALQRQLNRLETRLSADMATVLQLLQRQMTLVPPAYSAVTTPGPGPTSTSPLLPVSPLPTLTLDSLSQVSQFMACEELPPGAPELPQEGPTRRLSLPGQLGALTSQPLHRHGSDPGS

SMILES | hERG current change (%, negative = inhibition) at 1uM
Cc1ccc(/C=N/NC(=O)c2nnn(-c3nonc3N)c2CSc2ccccc2)cc1 | 11.4%
COc1cc(C(=O)N(CCc2ccccc2)C2=CC3CCC(C2)N3C)cc(OC)c1OC.Cl.O (centres unmarked) | -13.5%
COc1ccc(CNC(=S)NC2CCCC2)cc1 | 9.23%
O=C(NCCCNC(=O)c1ccc(-c2cccc(Cl)c2)o1)c1cnccn1 | -12.5%
COC(=O)c1[nH]c2ccccc2c1NC(=O)CN1CCCCCC1 | -3.6%
O=C(NCC1CCCO1)C(c1ccncc1)N(Cc1ccc(F)cc1)C(=O)CN1C(=O)c2ccccc2S1(=O)=O (centres unmarked) | -51.2%
Cc1ccc(N2CC(C(=O)N3CCc4ccccc4C3)CC2=O)cc1 (centres unmarked) | -17.7%
CC(OC(=O)CC1CCCCC1)C(=O)Nc1cccc(C#N)c1 (centres unmarked) | 6.92%
C[n+]1c2n(c3ccccc31)N=C(c1ccc(Br)cc1)CS2.[Br-] | -53.1%
COC(=O)CN1C(=O)Nc2ccc(Br)cc2C1c1ccccc1Cl (centres unmarked) | -8.8%
Cc1cccc(C)c1NC(=O)CN1CCN(CC(=O)c2cc(C)n(C3CC3)c2C)CC1 | -0.73%
CCCOc1ccc(CSC2=NCCN2)cc1[N+](=O)[O-] | -53.5%
CCOC(=O)C1CCCN(c2c(N3CCN(c4cccc(Cl)c4)CC3)c(=O)c2=O)C1 (centres unmarked) | -54.1%
c1ccc(N2CCN(c3nc(-c4ccccn4)nc4ccccc34)CC2)cc1 | -26.9%
O=C(Nc1cccc2ccccc12)/C(=C/c1cccc([N+](=O)[O-])c1)NC(=O)c1cccs1 | -37.8%
COc1cc(NS(=O)(=O)c2ccc(NC(=O)COc3ccccc3Cl)cc2)nc(OC)n1 | 4.62%
O=C(O)/C=C\C(=O)O.c1ccc(Sc2ccccc2CN2CCCC2)cc1 | -11.3%
COc1cccc(CC2(CO)CCCN(Cc3ccc(-c4ccco4)cc3)C2)c1 (centres unmarked) | 9.67%
COC(=O)CNS(=O)(=O)c1ccc(C)cc1 | 11.1%
O=C(CN(Cc1ccccc1)S(=O)(=O)c1ccc(Br)cc1)NCC1CCCO1 (centres unmarked) | -80.5%
Cn1c(=O)[nH]c(=O)c2c1nc(SCCN1CCCCC1)n2Cc1ccccc1 | -81.6%
Cc1ccc(C(=O)N/C(=C\c2ccc(-c3ccc(Cl)cc3)o2)C(=O)NCCCN(C)C)cc1 | -93.5%
CCN(CC)CCCNC(=O)c1c(O)c2ccccc2n(Cc2ccccc2)c1=O.Cl | -12.3%

SMILES | hERG current change (%, negative = inhibition) at 1uM
O=[N+]([O-])c1cccc(CN2CCC(Cc3ccccc3)CC2)c1 | -45.6%
Cc1ccc(C(=O)N/C(=C\c2ccccc2)C(=O)NCc2ccncc2)cc1 | -77.1%
Cc1ccc(NCc2nnc(SCC(=O)NCc3ccco3)n2CC2CCCO2)cc1Cl (centres unmarked) | -5.15%
COc1ccc(CCNC(=O)C2(C)CCC(=O)N2Cc2ccc(F)cc2Cl)cc1OC (centres unmarked) | 16.2%
CCCCNC(=O)c1cc2c(=O)n3cccc(C)c3nc2n(Cc2ccccc2)c1=N | -80.7%
CNc1ncc(-c2nnnn2-c2ccccc2)c(-c2ccccc2)n1 | 8.07%
CCOC(=O)C1CCN(Cc2ccc(-c3ccccc3)cc2)CC1 | 8.54%
O=C(CCN1CCN(c2ccc(F)cc2)CC1)Nc1ccccc1F | -9.21%
CC(=O)N1C(=O)C2(C(C#N)=C(N)Oc3c2c(C)nn3-c2ccccc2)c2ccccc21 (centres unmarked) | 11%
CCOC(=O)N1CCC(NC(=O)c2cnn3cccnc23)CC1 | -4.76%
O=C(CSc1cn(Cc2ccccc2)c2ccccc12)N1CCOCC1 | -4.92%
CC(=O)c1ccc(Nc2c3c(c(C#N)c4nc5ccccc5n24)CCC3)cc1 | -67%
COCCNC(=O)c1cccc(OC2CCN(Cc3ccc(C(=O)OC)cc3)CC2)c1 | 6.44%
COc1ccc(OCc2n(CC(=O)OC3CC(C)CCC3C(C)C)c3ccccc3[n+]2C)cc1.[Cl-] (centres unmarked) | -45.5%
Cn1ccc(NC(=O)c2ccc(Cl)cc2)n1 | 11%
Cc1cc(C)nc(N2CCC(C(=O)NC3CCCCCC3)CC2)n1 | 0.0346%
O=C(Nc1ccc(N2CCN(C(=O)c3ccco3)CC2)cc1)c1cc(Br)ccc1Cl | 8.3%
CN(CC(=O)Nc1cccc(S(=O)(=O)NC2=NCCCCC2)c1)Cc1ccc(C(C)(C)C)cc1.O=C(O)C(=O)O | 12.9%
COc1ccc(F)cc1C(=O)C1CCCN(Cc2cccn2-c2cccnc2)C1 (centres unmarked) | 5.09%
CCCOc1ccc(C2C(C(=O)OC)=CN(CCOC)C=C2C(=O)OC)cc1 | -5.54%
Cc1oc(-c2ccccc2Cl)nc1CN1C(=O)CN=C(c2ccccc2)c2ccccc21 | 9.3%
O=C(NCC(c1ccco1)N1CCCC1)c1ccccc1Sc1ccc(C(F)(F)F)cc1[N+](=O)[O-] (centres unmarked) | 4.07%
C=CCn1c(=N)c(C(=O)NCCCOC)cc2c(=O)n3cc(C)ccc3nc21 | -41.9%

SMILES | hERG current change (%, negative = inhibition) at 1uM
COc1ccc(CCNC(=O)c2cc3c(=O)n4cccc(C)c4nc3n(CCCN3CCOCC3)c2=N)cc1 | -85.1%
Cc1ccccc1OCC(O)Cn1c(=N)n(Cc2ccccc2)c2ccccc21.Cl (centres unmarked) | -48.4%
COc1ccc(CNc2nc3ccccc3n2CCN2CCOCC2)cc1 | -46.5%
CCOc1ccc(C(=S)N2CCOCC2)cc1 | 5.79%
CCOc1ccc(NC(=S)NCCCN2CCN(c3ccc(OC)cc3)CC2)cc1 | -29.3%
COc1cccc(CC2(CO)CCCN(Cc3ccccc3Cl)C2)c1 (centres unmarked) | -12.5%
CC(=O)c1c(C)nn(CCC(=O)O)c1C | 12.2%
COCCNC(=O)COC(=O)c1cccnc1SC | 12.8%
CCC[C@H](CN[C@@H](CNC)[C@H](C)CC)NCCc1cc(C(F)(F)F)cc(C(F)(F)F)c1 | 0.0872%
O=C(COc1ccc2ccc(=O)oc2c1)NCCc1c[nH]c2ccc(F)cc12 | 12.5%
N=c1c(C(=O)NCC2CCCO2)cc2c(=O)n3ccccc3nc2n1Cc1ccccc1Cl (centres unmarked) | -46.8%
CCCn1c(SCC(=O)N2CCN(C(=O)c3ccco3)CC2)nc2ccccc2c1=O | -84.8%
Cl.O=S(=O)(c1ccc2ccccc2c1)N(CC(O)CN1CCOCC1)c1ccccc1 (centres unmarked) | -21.2%
CN(C)CCCN=Cc1c(-c2ccccc2)[nH]n(-c2nc3ccccc3s2)c1=O | -58.1%
Cc1ccc(=O)n(C(C(=O)NCc2ccco2)C(=O)c2ccc(F)cc2)c1 (centres unmarked) | 6.1%
O=C(Nc1ccccc1N1CCN(C(=O)c2ccccc2)CC1)c1ccccc1Cl | -29.8%
COc1ccc(N2CCN(CC(O)COC(c3ccccc3)c3ccccc3)CC2)cc1 (centres unmarked) | -14.2%
CCN(CC(=O)Nc1c(F)cccc1F)C(=O)CSC(=S)N1CCCC1 | 6.34%
COc1ccccc1NC(=O)CN1CCN(CC(=O)Nc2ccc(C)c(F)c2)CC1 | -49.1%
CCC(=O)c1ccc(OCC(=O)OCC(=O)NC2CCCC2)cc1 | 14.5%
Cc1ccc(NC(=O)COc2ccc3oc4c(c3c2)CCCC4)nc1 | 2.88%
O=S(=O)(NCC(c1ccc2c(c1)OCO2)N1CCOCC1)c1ccc(Br)cc1 (centres unmarked) | 12.6%
COc1ccc(N2CCN(CC(O)COc3ccc([N+](=O)[O-])cc3)CC2)cc1.Cl (centres unmarked) | -45.5%

SMILES | hERG current change (%, negative = inhibition) at 1uM
OCCC1CN(Cc2cccn2-c2ncccn2)CCN1Cc1ccccc1 (centres unmarked) | -33.4%
CCOC(=O)c1ccc2c(c1)n(CCO)c(C)[n+]2CC.[I-] | 6.24%
O=C(c1cc([N+](=O)[O-])ccc1Cl)N1CCN(c2ccc([N+](=O)[O-])cc2)CC1 | -58.8%
Cc1cc2oc(=O)cc(CN3CCC(C)CC3)c2cc1C | 12.8%
CC(C)Cn1c(CN(C)Cc2ccccc2)nc2c1c(=O)n(C)c(=O)n2C | -6.95%
COCCCN(C)C1CCN(C(=O)Nc2ccc(F)cc2)CC1 | -2.37%
CCc1ccccc1NC(=O)CCNS(=O)(=O)c1cc(Br)cnc1N | 0.979%
CCN(CCCC(=O)c1ccc(F)cc1)CCc1ccccc1.Cl | -86.5%
COc1ccc(CC(=O)NCC2CCCN(Cc3ccc(F)cc3F)C2)cc1 (centres unmarked) | 8.71%
COc1ccccc1N1CCN(C2CCCN(C(=O)CCC(=O)N(C)C)C2)CC1 (centres unmarked) | -3.24%
CC1CN(CCCCOc2ccc(F)cc2)CC(C)O1.O=C(O)C(=O)O (centres unmarked) | -4.39%
CC(C)c1cc(C(=O)N2CCCC(N3CCN(c4ccc(F)cc4)CC3)C2)no1 (centres unmarked) | -36.4%
CCn1cnc2cc(NCc3nc4ccccc4n3Cc3ccccc3)ccc21 | -15.2%
CSCCC(NS(=O)(=O)c1ccccc1F)C(=O)NCCCn1nc(C)cc1C (centres unmarked) | -1.95%
CN(c1cccc(NC(=O)CN(c2cccc(F)c2)S(C)(=O)=O)c1)S(C)(=O)=O | 11.3%
CC(=O)Nc1ccc2c(c1)N(C(=O)CN(C)C)c1ccccc1CC2 | 9.16%
CCC(=O)n1nc(-c2ccc(Cl)cc2)nc1NCc1ccccc1 | 8.9%
Cc1cc(N2CCC(C(=O)NCC3CC3)CC2)nc(-c2ccccc2)n1 | -53%
COc1ccc(CCNC(=O)c2cccc([N+](=O)[O-])c2)cc1OC | 3.3%
CCOc1c(Br)cc(CNc2ncn[nH]2)cc1OC | 9.07%
